# Unmarked numbers belong to inactive results. For part of these data: Measured potencies and affinities stand elsewhere. Active and inactive are the calls of the source. Unless noted, how the calls were made is not given here.
# Experiments:
# [1] = antimalarial activity against Dd2 strain (AID 2302;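 active means growth inhibition above 50% at the single 2 µM test dose, taken to imply half-maximal potency below 2 µM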;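 further: 0% = DMSO untreated growth and 100% = chloroquine plus artemisinin killed control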); details: P. falciparum Dd2 in RBCs, LDH growth readout, 72 h; at 2 µM; hits give high values
# [2] = human hepatoma cell viability loss – ATP luminescence, cytotoxicity control for P. falciparum antimalarial project, primary screen (AID 2303;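 active means inhibition above 50%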;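 further: 0% = DMSO wells and 100% = digitonin-killed cells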); details: HepG2 viability, 24-48 h, at 10 µM, hits give high values
# [3] = target: L-lactate dehydrogenase (Plasmodium falciparum (isolate CDC / Honduras)) (UniProt Q27743); experiment: PfLDH activity inhibition – cell lysate, 3D7 strain, counter-screen for P. falciparum growth inhibition project (AID 2304);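 further: 0% = vehicle and 100% = reference inhibitor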; details: P. falciparum 3D7 crude extract, LDH APAD/NBT absorbance; at 2 µM; hits give high values
# [4] = inhibition of 3D7 malaria parasite growth – strain 3D7 (AID 2306);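 further: 0% = DMSO wells and 100% = chloroquine plus artemisinin control wells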; details: P. falciparum 3D7 erythrocytic growth, LDH absorbance, 72 h; at 2 µM; hits give high values
# [5] = target: Calcium-dependent protein kinase 1 (Plasmodium falciparum (isolate 3D7)) (UniProt P62344); experiment: PfCDPK1 kinase inhibitors, biochemical, TCAMS library (AID 1159585; cut-off not given, nearly all actives have IC50 up to about 0.98 µM;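 further: inhibitors leave more ATP so luminescence rises with inhibition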); details: recombinant PfCDPK1, Kinase-Glo ATP depletion luminescence
# [6] = target: Plasmodium falciparum protein kinase 6 (PK6, PF3D7_1337100) (UniProt Q8IDW1); experiment: PfPK6 kinase inhibitors, biochemical, TCAMS library (AID 1159586); details: recombinant PfPK6, Kinase-Glo ATP depletion luminescence
# [7] = target: Protein kinase 7 (PK7), Plasmodium falciparum 3D7 (PF3D7_0213400) (UniProt Q7YTF7); experiment: inhibition of Plasmodium PK7 catalytic activity – biochemical, TCAMS antimalarial set, Kinase-Glo luminescence (AID 1159587); details: recombinant PfPK7, Kinase-Glo ATP depletion luminescence
# [8] = target: Calcium-dependent protein kinase 4 (Plasmodium falciparum (isolate 3D7)) (UniProt Q8IBS5); experiment: PfCDPK4 kinase inhibitors, biochemical, TCAMS library (AID 1159588; cut-off not given, nearly all actives have IC50 up to about 0.91 µM); details: recombinant PfCDPK4, Kinase-Glo ATP depletion luminescence
# Sequence of Calcium-dependent protein kinase 4 (Plasmodium falciparum (isolate 3D7)) (Q8IBS5 whole entry, looked up): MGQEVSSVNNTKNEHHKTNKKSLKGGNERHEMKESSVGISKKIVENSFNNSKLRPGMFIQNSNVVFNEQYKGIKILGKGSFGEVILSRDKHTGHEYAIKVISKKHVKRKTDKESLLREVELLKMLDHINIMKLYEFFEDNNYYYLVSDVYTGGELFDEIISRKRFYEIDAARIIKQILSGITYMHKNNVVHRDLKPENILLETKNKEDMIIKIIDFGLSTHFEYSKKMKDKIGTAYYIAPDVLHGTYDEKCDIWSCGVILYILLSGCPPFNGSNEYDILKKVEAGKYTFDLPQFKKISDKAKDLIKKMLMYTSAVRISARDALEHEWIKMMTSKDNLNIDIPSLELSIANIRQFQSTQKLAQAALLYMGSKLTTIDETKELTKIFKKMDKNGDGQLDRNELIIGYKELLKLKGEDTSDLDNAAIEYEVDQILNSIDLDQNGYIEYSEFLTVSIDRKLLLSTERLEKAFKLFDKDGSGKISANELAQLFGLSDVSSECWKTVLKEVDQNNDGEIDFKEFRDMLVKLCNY
# Sequence of Plasmodium falciparum protein kinase 6 (PK6, PF3D7_1337100) (Q8IDW1 1-305): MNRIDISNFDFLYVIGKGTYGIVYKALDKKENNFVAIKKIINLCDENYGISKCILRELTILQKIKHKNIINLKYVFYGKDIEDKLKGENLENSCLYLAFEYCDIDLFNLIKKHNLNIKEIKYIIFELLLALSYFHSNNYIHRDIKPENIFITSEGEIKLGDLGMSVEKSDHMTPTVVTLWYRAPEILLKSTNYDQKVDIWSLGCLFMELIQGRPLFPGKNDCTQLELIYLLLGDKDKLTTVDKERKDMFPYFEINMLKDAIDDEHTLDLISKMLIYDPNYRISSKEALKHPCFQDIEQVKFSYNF
# Sequence of Protein kinase 7 (PK7), Plasmodium falciparum 3D7 (PF3D7_0213400) (Q7YTF7 1-343): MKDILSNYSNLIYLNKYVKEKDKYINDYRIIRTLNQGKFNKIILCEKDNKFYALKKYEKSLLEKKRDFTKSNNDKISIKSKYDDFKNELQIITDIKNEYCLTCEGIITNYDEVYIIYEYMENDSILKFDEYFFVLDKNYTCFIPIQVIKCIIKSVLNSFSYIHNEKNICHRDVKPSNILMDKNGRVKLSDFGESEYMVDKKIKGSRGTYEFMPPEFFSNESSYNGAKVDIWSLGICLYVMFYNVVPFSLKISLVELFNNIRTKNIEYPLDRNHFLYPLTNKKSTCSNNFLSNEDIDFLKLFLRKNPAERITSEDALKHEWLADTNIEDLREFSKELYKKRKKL
# Sequence of Calcium-dependent protein kinase 1 (Plasmodium falciparum (isolate 3D7)) (P62344 whole entry, looked up): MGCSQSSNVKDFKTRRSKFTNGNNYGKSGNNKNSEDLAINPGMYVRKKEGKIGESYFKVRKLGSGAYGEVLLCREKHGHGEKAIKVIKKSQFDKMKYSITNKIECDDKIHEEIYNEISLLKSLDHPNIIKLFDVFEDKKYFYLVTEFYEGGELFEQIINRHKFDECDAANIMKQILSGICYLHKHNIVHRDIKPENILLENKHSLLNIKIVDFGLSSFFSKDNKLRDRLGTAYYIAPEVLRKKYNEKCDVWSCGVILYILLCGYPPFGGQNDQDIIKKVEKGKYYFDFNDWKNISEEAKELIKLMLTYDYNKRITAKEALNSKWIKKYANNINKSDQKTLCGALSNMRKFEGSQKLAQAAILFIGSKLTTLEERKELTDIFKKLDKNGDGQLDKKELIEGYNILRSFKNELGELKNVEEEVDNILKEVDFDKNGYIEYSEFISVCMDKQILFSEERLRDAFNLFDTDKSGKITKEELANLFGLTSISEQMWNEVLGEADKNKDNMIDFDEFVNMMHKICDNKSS
# Sequence of L-lactate dehydrogenase (Plasmodium falciparum (isolate CDC / Honduras)) (Q27743 whole entry, looked up): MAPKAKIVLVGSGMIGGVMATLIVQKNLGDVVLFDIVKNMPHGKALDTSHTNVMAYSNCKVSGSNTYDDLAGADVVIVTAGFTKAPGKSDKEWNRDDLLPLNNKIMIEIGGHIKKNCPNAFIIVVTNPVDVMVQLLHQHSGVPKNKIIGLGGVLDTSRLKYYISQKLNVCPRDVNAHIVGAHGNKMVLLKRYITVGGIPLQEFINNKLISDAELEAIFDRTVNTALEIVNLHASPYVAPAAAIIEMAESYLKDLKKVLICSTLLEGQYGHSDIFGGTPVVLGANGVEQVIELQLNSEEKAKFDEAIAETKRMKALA
Structure (SMILES),growth inhibition [1],inhibition [2],inhibition [3] [%],growth inhibition [4],outcome [5],outcome [6],outcome [7],outcome [8]
COc1ccc2ncc(Cl)c(NCC3(O)CCC(NCc4ccc5c(n4)NC(=O)CS5)CC3)c2n1 (stereo not drawn),31%,39%,-3,96% (active),inactive,inactive,inactive,inactive
CCCCCCCCCn1c(NCc2cc(Cl)ccc2O)nc2ccccc21,92% (active),13%,-4,97% (active),inactive,inactive,inactive,inactive
CC[C@H](C)CNC(=O)c1cncc(-c2ccc(CNCC3CNCCCO3)cc2)c1 (stereo partly drawn),-2%,-5%,-1,100% (active),inactive,inactive,inactive,inactive
FC(F)(F)c1cccc(Nc2nc(-n3ccnc3)nc(-n3ccnc3)n2)c1,9%,5%,1,97% (active),inactive,inactive,inactive,inactive
Cc1ccc(S(=O)(=O)NC2CCN(c3ccnc4cc(Cl)ccc34)C2)cc1 (stereo not drawn),90% (active),21%,-3,99% (active),inactive,inactive,inactive,inactive
CCCNCc1ccc(-c2ccc(CN(CCOC)C(=O)CCC(=O)c3ccc(OC)c(F)c3)cc2)nc1,47%,13%,-7,100% (active),inactive,inactive,inactive,inactive
CCCOc1ccccc1-c1nc2[nH]c3c(c2c(=O)[nH]1)CCN(C)C3,70% (active),8%,-6,87% (active),inactive,inactive,inactive,inactive
N#Cc1ccc(OCCN(Cc2ccccc2C(F)(F)F)c2ccc(C#N)c(C(F)(F)F)c2)cc1,84% (active),69% (active),1,101% (active),inactive,inactive,inactive,inactive
Cc1cc(-c2cc(Cl)ccc2Cl)no1,97% (active),36%,-8,96% (active),inactive,inactive,inactive,inactive
c1ccc2c(c1)CN(Cc1cc3ccccc3[nH]1)CC1(CCN(Cc3c[nH]c4cnccc34)CC1)O2,62% (active),27%,-3,101% (active),inactive,inactive,inactive,inactive
CCCN(CCC)CCCNc1ccc(C(=O)Nc2ccc(OCC)cc2)cc1[N+](=O)[O-],2%,7%,-4,89% (active),inactive,inactive,inactive,inactive
O=C(/C=C/c1ccc(Cl)c(Cl)c1)NC1CCC(CN2CCC(Cc3cc4ccccc4[nH]3)CC2)CC1 (stereo not drawn),74% (active),99% (active),-8,100% (active),inactive,inactive,inactive,inactive
Cn1nc(-c2ccc(CN[C@@H]3CCc4ccc(O)cc43)cc2)c2cnc(NC3CCCC3)nc21,8%,12%,0,97% (active),inactive,inactive,inactive,inactive
O=C(NCCN1CCCCC1)c1ccc(CNC(=O)c2ccc(O)c(-c3ccc(Cl)c(Cl)c3)c2)cc1,68% (active),3%,-8,93% (active),inactive,inactive,inactive,inactive
O=C(Cn1c(CCc2cccc(F)c2F)cc(=O)c2ccccc21)N(Cc1ccc(-c2ccc(C(F)(F)F)cc2)cc1)C1CCN(CCN2CCOCC2)CC1,41%,53% (active),4,101% (active),inactive,inactive,inactive,inactive
COCCOc1cc(C)c(C2CCN(CCCCNC(=O)c3ccc(NC(=O)c4ccc(Cl)cc4)cc3)CC2)cc1C,30%,15%,-2,88% (active),inactive,inactive,inactive,inactive
CCc1cn(C)c2c(N3CCCC3=O)cc(C(=O)N[C@@H](Cc3ccccc3)[C@H](O)CNC(C)(C)CCCC(C)C)cc12,98% (active),15%,-4,97% (active),inactive,inactive,inactive,inactive
O=C(/C=C/c1ccc(Cl)c(Cl)c1)NCC(CCCN1CCC(c2c[nH]c3ccccc23)CC1)c1ccccc1 (stereo not drawn),46%,98% (active),3,100% (active),inactive,inactive,inactive,inactive

Structure (SMILES),growth inhibition [1],inhibition [2],inhibition [3] [%],growth inhibition [4],outcome [5],outcome [6],outcome [7],outcome [8]
COc1ccc(CNCc2cccc(-c3cccc(-c4nc5ccc(C(F)(F)F)cc5[nH]4)c3)c2)cc1,91% (active),40%,4,100% (active),inactive,inactive,inactive,inactive
Cn1c2ccccc2c2c3ccccc3c(CNC(CO)(CO)CO)cc21,78% (active),67% (active),-1,96% (active),inactive,inactive,inactive,inactive
Cc1cccc(Cl)c1Nc1nnc(-c2cccc(C(=O)NC[C@@H]3CC[C@H]4C[C@@H]3C4(C)C)c2)o1,69% (active),2%,-3,85% (active),inactive,inactive,inactive,inactive
CCCCc1cc(NCc2ccncc2)nc(Nc2ccccc2)n1,4%,-5%,-3,96% (active),inactive,inactive,inactive,inactive
CCN1C(=O)C(CC(=O)Nc2cccc(Cl)c2)N(Cc2ccc(OC)c(OC)c2)C1=S (stereo not drawn),68% (active),13%,-8,100% (active),inactive,inactive,inactive,inactive
CCN(CC)CCCSc1ccc(-c2ccc(SCCCN(CC)CC)cc2)cc1,30%,38%,-8,87% (active),inactive,inactive,inactive,inactive
CCCCSc1nc2c(c(=O)n1Cc1ccco1)C1(CCCCC1)Cc1ccccc1-2,78% (active),13%,2,96% (active),inactive,inactive,inactive,inactive
CC1CCN(CC[C@H]2CCCN2S(=O)(=O)c2cccc(NC(=O)c3cc4ccccc4s3)c2)CC1,41%,28%,2,97% (active),inactive,inactive,inactive,inactive
Cc1cc(NCCc2ccccc2)nc(NC(=NCC(=O)OC(C)(C)C)Nc2ccc(C(F)(F)F)cc2)n1,97% (active),23%,2,100% (active),inactive,inactive,inactive,inactive
CN1CCCN(Cc2cccc(-c3cccc(NC(=O)c4ccc(Cl)cc4)c3)c2)CC1,44%,35%,2,100% (active),inactive,inactive,inactive,inactive
CCCCNCc1ccc(-c2nc(CN(CCCN3CCN(C)CC3)C(=O)Nc3cccc(Cl)c3)cs2)cc1,73% (active),35%,4,99% (active),inactive,inactive,inactive,inactive
COC(=O)c1cc2cccc(NC[C@@H](C)NC[C@H](O)c3cccc(Cl)c3)c2[nH]1,99% (active),-8%,-3,98% (active),inactive,inactive,inactive,inactive
Cc1cccc(Nc2c(-c3cc(Br)ccc3O)nc3ncccn23)c1,98% (active),-2%,1,100% (active),inactive,inactive,inactive,inactive
CC(C)(C)c1ccc(CNC(=O)c2ccc(-c3nc4ccc(C(C)(C)C)cc4[nH]3)cc2)cc1,49%,21%,3,96% (active),inactive,inactive,inactive,inactive
O=C(CSc1nn(-c2ccccc2)c(=S)s1)c1c[nH]c2ccccc12,68% (active),-7%,-1,93% (active),inactive,inactive,inactive,inactive
CCCCc1ccc(CCNCCCCCCNCCc2ccc(O)c(O)c2)cc1,-1%,45%,5,100% (active),inactive,inactive,inactive,inactive
O=C(/C=C/c1ccc(C(F)(F)F)cc1)NCCCCCN1CCN(C(=O)Nc2ccc(F)c(Cl)c2)CC1,-6%,35%,-2,89% (active),inactive,inactive,inactive,inactive
OC(CN1CCN(C2CCCCC2)CC1)Cn1c2ccccc2c2cc(Br)ccc21 (stereo not drawn),89% (active),14%,-2,97% (active),inactive,inactive,inactive,inactive

# Reference: PubChem BioAssay
